Experimental findings from PubChem BioAssay are described below.

The subject of the assay is Wnt5a (protein binding on small-molecule microarray). Kind of assay: small molecules binding Wnt5a protein – biophysical, small-molecule microarray, 635/667 nm fluorescence, primary screen (AID 1142).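 Note: fluorescence read at 667 nm with signal to noise per printed feature.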 Conditions: 635 nm fluorescence, higher = more signal.
The compound `CN(C)C(=O)[C@@]1(Cc2ccccc2)COC(c2ccc(OCCCO)cc2)=N1` returned a composite z-score of -0.243.
To `CO[C@H]1O[C@H](CO)[C@@H](OC(=O)CCc2ccccc2)[C@H](OC(=O)c2cc3ccccc3[nH]2)[C@H]1OC(=O)c1cc2ccccc2[nH]1` belongs 0.156; to `CN1C(=O)C2C=CC(C(O)c3cc(C(F)(F)F)cc(C(F)(F)F)c3)N(Nc3ccccc3)C2C1=O` (stereo unspecified), -0.253.
To `COCCOC(=O)N1C(=O)[C@@]2(c3cc(C#CCCO)ccc31)[C@H](C(N)=O)[C@H]1C(=O)O[C@H](c3ccccc3)[C@H](c3ccccc3)N1[C@@H]2c1ccc(OCCO)cc1` belongs 0.622; to `COCCOC(=O)N1C(=O)[C@@]2(c3cc(C#Cc4ccc(OC)cc4)ccc31)[C@H](C(=O)NC[C@H](O)c1ccccc1)[C@H]1C(=O)O[C@H](c3ccccc3)[C@H](c3ccccc3)N1[C@@H]2c1ccc(OCCO)cc1`, 0.76.
To `COCCOC(=O)N1C(=O)[C@@]2(c3cc(C#CCNC(N)=O)ccc31)[C@H](c1ccc(OCCO)cc1)N1[C@H](c3ccccc3)[C@H](c3ccccc3)OC(=O)[C@H]1[C@@H]2C(N)=O` belongs 0.428.
With `CC(=O)NCCCC[C@@H]1NC(=O)[C@H]2C[C@@H](C(=O)NCCCCCNC(=O)CS)[C@@H](c3cccc(OCCO)c3)N2C1=O`, the composite z-score was -0.0417.
To `O=C1O[C@H](c2ccccc2)[C@H](c2ccccc2)N2[C@H]1[C@@H](C(=O)N1CCCCCCC1)[C@]1(C(=O)Nc3ccc(C#CC4(O)CCCCCC4)cc31)[C@H]2c1ccccc1OCCO` belongs 2.32.
With `COCCCNC(=O)[C@@]1(c2ccc([N+](=O)[O-])cc2)CC(=O)N(CC23CC4CC(CC(C4)C2)C3)[C@@H]1c1ccc(CO)cc1I` the figure was 0.582; with `COc1ccc(C#Cc2ccc3c(c2)[C@]2(C(=O)N3)[C@H](C(=O)N3CCCCCCC3)[C@H]3C(=O)O[C@H](c4ccccc4)[C@H](c4ccccc4)N3[C@@H]2c2ccc(O)cc2)cc1`, 0.696; with `C=C(/C(=C/C[C@H](OC(=O)c1ccncc1)c1cccc(OCCO)c1)c1cnc2ccccc2c1)C(C)C`, 0.518.
The compound `CCCCCCCCCCC(O)C1C=CC2C(=O)N(C)C(=O)C2N1Nc1cc(OC)c(OC)c(OC)c1` (stereo unspecified) showed a composite z-score of -0.131.
With `Nc1cc(Br)ccc1C(=O)O` the figure was 0.0415.
For `CN(C)C(=O)[C@]1(CCS(=O)(=O)c2ccccc2)N=C(c2ccc(OCCCO)cc2)O[C@@H]1c1ccccc1`, the composite z-score stood at 0.995.
As for `O=C1N(CCS(=O)(=O)c2ccccc2)Cc2ccccc2[C@@H]2OC(c3ccc(OCCCO)cc3)=N[C@]12CCS(=O)(=O)c1ccccc1`, the composite z-score came out at 1.24.
With `COc1ccc([Si](C)(C)[C@H]2[C@H](CC(=O)N3Cc4ccccc4C[C@H]3CO)O[C@@]3(C(=O)N(Cc4ccc(N5C(=O)c6cccc7cccc5c67)cc4)c4ccccc43)[C@@H]2C)cc1` the figure was -0.108.
To `COCC1=C2[C@@H](CCc3ccccc3)OB(O)C[C@@H]2[C@@H]2C(=O)N(C)C(=O)[C@@H]2C1` belongs -0.16; to `CC(C)OC(=O)CC(=O)CC(O)c1ccc([N+](=O)[O-])cc1` (stereo unspecified), 0.0008; to `CC(C)C(=C=CC[C@@H](O)c1cccc(OCCO)c1)C[C@@H](O)c1ccccn1`, 0.189.
Compound `C=CCC(OC(C)=O)[C@@H]1[C@@H](N(Cc2cccc3ccccc23)C(=O)c2cccc3ccccc23)c2cc(OCCCO)ccc2N1C(=O)c1ccc2ccccc2c1` (stereo partly specified) showed a composite z-score of -0.23.
With `CC(=O)N1CC(C(O)C2C=CC3C(=O)NC(=O)C3N2Nc2ccc(Cl)cc2Cl)c2ccccc21` (stereo unspecified) the figure was -0.0061.
To `COC(=O)[C@@]1(Cc2ccc(F)cc2)[C@H]2c3cc(C(=O)N(C)C)n(Cc4c(CO)[nH]cc(C)c4=O)c3C[C@H]2CN1C(=O)c1ccccc1` belongs 0.39; to `CC(C)[C@H]1NC(=O)[C@@]23C(=O)N[C@@H](Cc4ccccc4)C2[C@H](C)[C@@]2(C)O[C@H]2C3/C=C/CCC/C=C/CNC(=O)[C@H](Cc2ccccc2)NC1=O` (stereo partly specified), -0.178.
For `CCOC(=O)C[C@H]1[C@H](OC(=O)c2ccccc2-c2ccccc2)[C@@H](NC(=O)c2ccccc2)c2cc(OCCCO)ccc2N1C(=O)c1ccccc1`, the composite z-score was found to be 0.309.
For the compound `COC(=O)[C@@]1(Cc2ccccc2CN=[N+]=[N-])N=C(c2ccc(OCCCO)cc2)O[C@H]1c1ccccc1`, the composite z-score came to 0.337.
With `C=C(COC)C(=O)CC[C@@H](OC(=O)c1cccnc1)c1ccccc1OCCO` the figure was 0.125; with `CC1CC/C=C\[C@H]2OC34C=CCN(CCN5CCOCC5)C(=O)[C@H]3N(C(C)CO)C(=O)[C@@H]4C2C(=O)O1` (stereo partly specified), -0.409; with `[N-]=[N+]=NCc1ccccc1[C@H]1OC(c2ccc(OCCCO)cc2)=N[C@@]1(CCS(=O)(=O)c1ccccc1)C(=O)NCc1ccccc1`, 0.486.
With `COc1ccc([Si](C)(C)[C@H]2[C@H](CCO)O[C@@]3(C(=O)N(Cc4ccc(N5C(=O)c6ccccc6Oc6ccccc65)cc4)c4ccccc43)[C@@H]2C)cc1` the figure was -0.154.
`O=C(NCC(O)CO)[C@@]1(CCS(=O)(=O)c2ccccc2)COC(c2ccc(OCCCO)cc2)=N1` (stereo partly specified): the composite z-score was found to be 0.556.
To `C=CCC(OC(C)=O)[C@@H]1[C@@H](N(Cc2cccc3ccccc23)C(=O)Cc2ccc(F)cc2)c2cc(OCCCO)ccc2N1C(=O)c1ccc(-c2ccccc2)cc1` (stereo partly specified) belongs 0.364; to `C=CCNC(=O)[C@@H]1[C@H]2C(=O)O[C@H](c3ccccc3)[C@H](c3ccccc3)N2[C@H](c2ccc(O)cc2)[C@@]12C(=O)N(C(=O)OCCOC)c1ccc(C#CCCO)cc12`, 0.905.
`C=CCNC(=O)[C@@H]1[C@H]2C(=O)O[C@H](c3ccccc3)[C@H](c3ccccc3)N2[C@H](c2ccc(OCCO)cc2)[C@@]12C(=O)N(C(=O)OCCOC)c1ccc(C#CCCO)cc12` showed a composite z-score of 0.85.
To `C=CCOC(=O)[C@H]1[C@@H]2C(=O)O[C@@H](c3ccccc3)[C@@H](c3ccccc3)N2[C@@H](c2ccc(OCCOC(=O)[C@H]3C[C@H]4C(=O)N[C@@H](CCCCNC(C)=O)C(=O)N4[C@H]3c3cccc(OCCO)c3)cc2)[C@]12C(=O)Nc1ccc(I)cc12` belongs 1.28.
With `COCCOC(=O)N1C(=O)[C@@]2(c3cc(C#CC4=CCCCC4)ccc31)[C@H](c1ccc(O)cc1)N1[C@H](c3ccccc3)[C@H](c3ccccc3)OC(=O)[C@H]1[C@@H]2C(=O)NC[C@H](O)c1ccccc1` the figure was 0.259; with `CN1C(=O)C2C=CC(C(O)c3ccc(I)cc3)N(Nc3ccccc3)C2C1=O` (stereo unspecified), 0.377.
